Data: PubChem BioAssay (NCATS)
Results filed as inconclusive are left out. Values without a mark were called inactive. Active and inactive are the calls of the source. Calls follow the shape of the dose curve; as a rule, active = well fitted inhibition curve with a large enough effect; inconclusive = small, poorly fitted or top-dose-only effect; inactive = flat fitted curve, though single readings scatter. *1 amine or outer side, *2 acyl side, *3 side chain or, on linkers, in order; H or OH if unused. Where a SMILES comes first, the peptide text is derived from it. Bridges are numbered along the chain shown (N, C = ends). [ ]: non-standard residue; d: D form. The star is where a group is joined. ξ: configuration not given here. X10 = NC1=NCCC(C(N[*:1])C(=O)[*:2])N1; ΔAla(3-NHCONH2) = NC(=O)NC=C(N)C(=O)O; ξβ3hOrn = NCCCC(N)CC(=O)*; Dap = NC[CH](N)C(=O)O

tested on: HEK293; test: Cytotoxic Profiling of Annotated Libraries Using Quantitative High-Throughput Screening (AID 1296008); details: Five cell lines viability, CellTiter-Glo ATP luminescence, 48-72 h; max response: active compounds read low; also: nearly all actives have a fitted effect of over 60% in size
Summary of the method: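 Cells exposed to compounds for 48 or 72 hr at 37 degrees Celsius. Viability read as ATP-coupled luminescence with CellTiter-Glo after 10 min at room temperature.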
% is scaled to controls: 0 for no effect and ±100 for the full control effect; potency is read from the fitted curve at half-maximal effect.

SMILES | Potency | max response [%]
CC(C)C[C@@H]1[C@H](c2ccccc2)OC(=O)N1CCCN1CCCCCC1 | 23.7 µM (active) | 
CCOC(=O)CN1CCCC1=O |  | -12.9
CCOC(=O)C(=O)c1csc(NC=O)n1 |  | 3.1
N[C@@H](Cc1cc(I)c(O)c(I)c1)C(=O)O |  | -5.41
CCOC(=O)Oc1ccc(CCNC(=O)[C@H](CCSC)NC(C)=O)cc1OC(=O)OCC |  | -13
C#CC(C)(CC)OC(=O)c1ccccc1C(=O)O (centres undefined) |  | 4.2
CCCOc1ccc2c(c1)CC[C@@H]1[C@@H]2CC[C@]2(C)C(OC)CC[C@@H]12 (some centres undefined) |  | -6.37
CC(C)(C)C1CCC(CC2=C(O)c3ccccc3C(=O)C2=O)CC1 (centres undefined) |  | 0.617
CN1Cc2cc(C(=O)N3CCC(C4CCNCC4)CC3)ccc2NC(CC(=O)O)C1=O (centres undefined) |  | -6.55
O=C(O)C1CCC1 |  | -2.16
NCCCC(N)CC(=O)NCC1NC(=O)C(CO)NC(=O)C(N)CNC(=O)C(C2CCN=C(N)N2)NC(=O)C(=CNC(N)=O)NC1=O (stereo not drawn) (H-[Dap]S[Dap](ξβ3hOrn)[ΔAla(3-NHCONH2)][X10]; lactam 1-C; configuration not given here) |  | -7.39
Nc1ccc(C(=O)OCC(O)CO)cc1 (centres undefined) |  | -11.2
Cc1ccccc1C(=O)N1CC/C(=N\OS(=O)(=O)O)c2ccc(Cl)cc21 |  | -7.21
Cn1cc(S(C)=O)c(=O)c2ccc(F)cc21 (centres undefined) |  | -2.1
O=C(CS(=O)Cc1ccco1)NC/C=C\COc1cc(CN2CCCCC2)ccn1 (centres undefined) |  | 0.0112
Cn1c(=O)c2c(ncn2CC(=O)O)n(C)c1=O |  | -8.26
Oc1cccc2[nH]ccc12 |  | 2.46
CC(C)C(=O)Nc1cccc(C2CN3CCSC3=N2)c1 (centres undefined) |  | -1.66
CCOC(=O)C(=O)CCCCCCl |  | -7.06
CNC[C@H](O)[C@@H](O)[C@H](O)[C@H](O)CO |  | -0.47

SMILES | Potency | max response [%]
CC(C)CCCC(C)NCCC(C)C (centres undefined) |  | -7.84
CCc1cccc2c(CCO)c[nH]c12 |  | -6.21
Clc1ccc2c(c1)Nc1ccccc1S2 |  | -6.16
CN1C(=O)c2ccccc2C1=O |  | -4.39
CC(=O)N(CC(=O)N(C)C)c1ccccc1 |  | -63.5
CC(=O)OC[C@H]1O[C@@H](OC(C)=O)[C@H](OC(C)=O)[C@@H]1OC(C)=O |  | 1.73
C/C(=C1\CCOC(=O)S1)N(C=O)Cc1cnc(C)nc1N |  | -12.5
Cc1cc(=O)oc2cc(O[C@@H]3SC[C@@H](O)[C@H](O)[C@H]3O)ccc12 |  | -8.77
Fc1ccc(C(c2ccc(F)cc2)N2CCNCC2)cc1 |  | -6.69
NC(=O)NS(=O)(=O)c1ccc(Cl)cc1 |  | -19.3
NC(=O)COCCN1CCN(C(c2ccccc2)c2ccc(Cl)cc2)CC1 (centres undefined) |  | 1.14
CC1(C)O[C@@H]2C[C@H]3[C@@H]4CCC5=CC(=O)C=C[C@]5(C)[C@@]4(F)[C@@H](O)C[C@]3(C)[C@]2(C(=O)CO)O1 |  | -6.9
COC(=O)c1ccc(NC(C)=O)cc1OC |  | -0.683
O=C(O)CCCC[C@@H]1SC[C@@H]2NC(=O)N[C@@H]21 |  | -6.79
O=C(O)CCC(=O)OC[C@@H](NC(=O)C(Cl)Cl)[C@H](O)c1ccc([N+](=O)[O-])cc1 |  | -21.8
C[C@H]1C[C@H](O)c2ccsc2S1(=O)=O |  | 3.47
[O-][n+]1cccc(/C(Cl)=N/OC[C@@H](O)CN2CCCCC2)c1 |  | -1.36
CCOC(=O)c1ccc(OCCN2C[C@H](O)[C@@H](O)[C@H](O)[C@H]2CO)cc1 |  | -10.3
CCCCOC(=O)CCCCCCCCC(=O)OCCCC |  | 1.21
